What is called inhibition is the relative decrease from the control value, in per cent.

The whole screen tested about 360,000 compounds, of which about 3,600 (1%) were called active. For the sample, actives were picked, then their nearest neighbours and some compounds at random. Unmarked numbers belong to inactive results.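 The calls were made as follows: active = compounds whose plate-normalised and pattern-corrected inhibition of the luciferase reporter signal at the single screening dose is 50% or more; inactive = the rest.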

The test in a line: TROY pathway blockers in reporter cells – Q293 LMP1-TROYcd cells, NF-kB luciferase, uHTS, primary screen (AID 1347056). The following applies: 4 h, at 10 µM, active compounds read high.
Take `COc1cccc(NC(=O)COC(=O)c2ccc3ccccc3n2)c1`: the inhibition was -23.3%.

For `Cc1ccc(OCC(=O)c2cc(C)n(Cc3ccco3)c2C)c([N+](=O)[O-])n1`, the inhibition is -2.73%.

For `CN(Cc1ccc(F)cc1)C(=O)CN1C(=O)c2ccccc2S1(=O)=O`, the inhibition is -51.1%.

Regarding `COc1ccc(-c2cc3c(c4c2ccn4C)C2CCC3C2)cn1` (stereo not given), the inhibition is 8.35%.

Consider `O=C(O)c1ccc2c(=O)n3c(nc2c1)/C(=C/c1ccc(Cl)c([N+](=O)[O-])c1)CC3`, for which the inhibition was -0.87%.

Regarding `C(=N\Nc1ccc2ccccc2n1)/c1ccc2c(c1)OCO2`, the inhibition was 69.8% (active).

In the case of `COCCn1c(C)cc(C(=O)COC(=O)CNC(=O)c2ccco2)c1C`, the inhibition is -1.63%.

For `CC(C)(CNC(=O)CNC(=O)C1CCCCC1)N1CCOCC1`, the inhibition was 6.69%.

`CC(C)CN(C(=O)CN1CCN(S(=O)(=O)c2ccccc2)CC1)c1c(N)n(CC(C)C)c(=O)[nH]c1=O`: the inhibition was 3.32%.

As to `O=C(O)c1ccc(Cn2cnc3c(=S)nc[nH]c32)cc1`, the inhibition is 12.2%.

Take `COc1ccc(-n2nnnc2-c2nc3ccccc3s2)cc1`: the inhibition was 73% (active).

For `CCCc1cc(=O)[nH]c(SCC(=O)Nc2sc3c(c2C#N)CCCC3)n1`, the inhibition is -13.3%.

For `CN(C)/C=C/C(=O)c1cnc2sccn2c1=O`, the inhibition was 11.6%.

Regarding `COc1ccccc1CNC(=O)CN1CCC(n2cnc3cc(F)ccc32)CC1`, the inhibition is 2.42%.

`OC1CCCN(c2ncnc3c2nnn3Cc2c(F)cccc2Cl)C1` (stereo not given): the inhibition was -10.3%.

Regarding `Cc1[nH]c(=O)c(C(=O)/C=C/c2ccccc2)c2c1CCCC2`, the inhibition is 52% (active).

As to `COc1ccc(-n2ncc3c(SCC(=O)NNC(C)=O)ncnc32)cc1`, the inhibition is -14.8%.

Consider `CC(C)(C)OC(=O)NCCCCCC(=O)N/N=C/c1coc2ccccc2c1=O`, for which the inhibition is -22.3%.

Consider `CCOC(=O)c1c(C)oc2cc(Br)c(OCC(N)=O)cc12`, for which the inhibition was 8.9%.

With `O=C(CN(c1ccc2c(c1)OCCO2)S(=O)(=O)c1ccccc1)Nc1ccc2c(c1)OCO2`, the inhibition is -3.48%.

As to `CCN(CC)CCNC(=O)c1ccc(NS(=O)(=O)c2ccc3c(c2)OCCO3)cc1`, the inhibition was 16.6%.

Take `CCOc1ccc(C(C(=O)NC2CCCC2)N(C(=O)c2snc(C(N)=O)c2N)C2CCCC2)cc1` (stereo not given): the inhibition was -0.96%.

Consider `O=C(NC(=S)Nc1cc(C(F)(F)F)ccc1N1CCOCC1)c1ccc(-c2cccc(Cl)c2)o1`, for which the inhibition was -13.2%.

Turning to `O=C(Nc1ccc(Cl)c(C(F)(F)F)c1)C1Cc2c(-c3ccccc3Oc3ccccc3)ccnc2O1` (stereo not given), the inhibition was 16.3%.

Turning to `COc1ccc(C2/C(=C(/O)c3ccccc3)C(=O)C(=O)N2c2ncccn2)cc1OC` (stereo not given), the inhibition is -2.92%.

On to `N#Cc1c(-c2ccccc2)nc(SCc2cccc(C(F)(F)F)c2)[nH]c1=O`, for which the inhibition is 41.2%.

`Cc1cccc(CS(=O)(=O)c2ncc(Cl)c(C(=O)Nc3ccc(F)cc3)n2)c1`: the inhibition is 70.8% (active).

With `CC(=O)c1cccc(NC(=S)N2CCN(S(C)(=O)=O)CC2)c1`, the inhibition was -9.61%.

On to `COc1ccc(Cl)cc1S(=O)(=O)Nc1cccc(C(=O)O)c1`, for which the inhibition is 1.76%.

Consider `CCOC(=O)Cn1c(O)c(N=NC(=O)CNC(=O)Cc2ccccc2)c2ccccc21`, for which the inhibition was -7.61%.

For `O=C(Nc1cc(-c2nn(CC(=O)N3CCCCC3)c(=O)c3ccccc23)ccc1N1CCOCC1)c1ccc(Cl)cc1`, the inhibition is -10.6%.

With `CCOC(=O)CCC(NC(=O)c1ccc(CNc2nc3cc(C(F)(F)F)ccc3nc2C(=O)OCC)cc1)C(=O)OCC` (stereo not given), the inhibition was -25.2%.

As for `CC1CCCN(C(=O)Cn2c(=O)oc3ccccc32)C1` (stereo not given), the inhibition was -6.27%.

For `CCOc1ccc(C(=O)Nc2cc(Cl)ccc2-n2cncn2)cc1OC`, the inhibition is -3.58%.

For `CC(=O)C1=C(O)C(=O)N(c2ccc(Br)cc2)C1c1ccc([N+](=O)[O-])cc1` (stereo not given), the inhibition was -18.5%.

With `CCOC12CC(C)(C)CC(C)(CC3=C1C(=O)CC(C)(C)C3)C2` (stereo not given), the inhibition was 8.44%.

On to `CS(=O)(=O)N(CC(=O)N1CCN(Cc2ccccc2)CC1)c1ccc2c(c1)OCCO2`, for which the inhibition is 19.4%.

Turning to `CC(NS(=O)(=O)c1ccc(Cl)cc1)C(=O)Nc1ccc2c(c1)OCCO2` (stereo not given), the inhibition was 2.15%.

For the molecule `CC(=O)c1c(C)[nH]c(C(=O)COC(=O)CCOc2ccc(C)cc2)c1C`, the inhibition is 17.8%.

Turning to `CCC1Nc2ncnc(N3CCN(c4ccccc4)CC3)c2N(Cc2ccc(Cl)cc2)C1=O` (stereo not given), the inhibition is 18.3%.

As to `COc1ccc2c(c1)C=CC1(O2)N(CCO)c2ccccc2C1(C)C` (stereo not given), the inhibition is 74.4% (active).

For `C/C(CC(=O)Nc1ccc(C)cc1C)=N\NC(=O)C(C)C`, the inhibition is 7.58%.

Regarding `CCCCSc1nnc2c(n1)OC=Nc1ccccc1-2`, the inhibition was -39.1%.

For the molecule `COc1ccc(C2=NOC(C(=O)NCc3ccco3)C2)cc1OC` (stereo not given), the inhibition was 14.5%.

On to `CN(CCO)c1ccc(/C=N/Nc2nncc3ccccc23)cc1`, for which the inhibition is -22.8%.

On to `CCCCN1C(=S)NC[C@@H]1C(C)CC` (stereo not given in full), for which the inhibition was -3.76%.

In the case of `CCn1c(/C=C/c2ccc([N+](=O)[O-])o2)nc2ccccc2c1=O`, the inhibition was 1.09%.

For the molecule `O=C(Cc1ccc(Cl)cc1)NC1CCS(=O)(=O)C1` (stereo not given), the inhibition is 3.91%.

Take `COc1cccc(-c2cnc3c(NC(C)=O)cc(-c4cccc(NC(C)=O)c4)cn23)c1`: the inhibition is 12.8%.

On to `COC(=O)c1sc(NC(=O)c2ccc(OC)cc2OC)nc1C`, for which the inhibition was 66.7% (active).

In the case of `CC(=O)Nc1sc2c(c1C(c1cccc(F)c1)N1CCN(CCO)CC1)CCCC2` (stereo not given), the inhibition is -6.54%.

As for `CN1C(=O)c2ccc(NC(=O)C3CCCCC3)cc2C1=O`, the inhibition is -41%.

Regarding `C[C@H]1CC[C@]2(O[C@@H](CCO)C[C@@H](O)[C@@H]2O)O1`, the inhibition is 80.2% (active).

As for `CC(C)(C)NC(=O)c1ccc(Cn2cc(C(F)(F)F)ccc2=O)cc1`, the inhibition was 9.78%.

As to `COc1cccc2cc(C(N)=O)/c(=N\NC(=O)c3ccccc3)oc12`, the inhibition is 73.1% (active).

On to `O=C(Cn1cnc2ccccc2c1=O)NCC1COc2ccccc2O1` (stereo not given), for which the inhibition is -4.41%.

Consider `O=C(COC(=O)Cn1[nH]c(=O)c2ccccc2c1=O)Nc1c(Cl)cccc1C(F)(F)F`, for which the inhibition is -7.36%.

As to `O=C(CN1CCN(C2CCS(=O)(=O)C2)CC1)N1N=C(c2ccc(Cl)cc2)CC1c1ccco1` (stereo not given), the inhibition was 58.2% (active).

For the molecule `CN(CCC(=O)Nc1cc(S(=O)(=O)N(C)C)ccc1Cl)CC(=O)Nc1ccc(F)cc1`, the inhibition was 1.42%.

Regarding `O=C(/C=C/c1ccc(Cl)c([N+](=O)[O-])c1)c1cccnc1`, the inhibition was 64.6% (active).

Consider `C=CCn1c(COc2ccccc2F)nnc1SCC(=O)N1CC(=O)Nc2ccccc21`, for which the inhibition is -21.6%.

In the case of `O=c1ccc2cc(S(=O)(=O)NCCCc3ccccc3)ccc2[nH]1`, the inhibition is -7.06%.

`O=C(C1CCC1)N1CCN(S(=O)(=O)c2ccc([N+](=O)[O-])cc2)CC1`: the inhibition is -10.9%.

On to `CCCCC(=O)Nc1ccc2c(c1)C(=O)NC2=O`, for which the inhibition was 10.3%.

Regarding `COC(=O)C1(S(=O)(=O)C2(C(=O)OC)CCCC2)CCCC1`, the inhibition is 10.4%.

In the case of `O=C(Oc1ccc(-c2nc(-c3ccccn3)no2)cc1)c1ccccc1`, the inhibition is 60% (active).

As to `COc1ccc(-c2nn(-c3ccccc3)cc2/C=C2/SC(=S)N(CCCC(=O)O)C2=O)c(C)c1`, the inhibition is 58% (active).

For `COCCNc1ncnc2c1ncn2[C@H]1CN(Cc2ccc(OC)cc2)C[C@@H](CO)O1`, the inhibition is -16.1%.

Turning to `CC1O[C@H](OC2C(COC3OC(CO)C(O)[C@H](O)C3O)OC(OC3CC[C@]4(C)C(CC[C@@]5(C)[C@@H]4C=C[C@]46OC[C@@]7(CCC(C)(C)C[C@H]74)C(O)C[C@@]56C)C3(C)C)C(O)C2O)C(O)C(O)C1O` (stereo not given in full), the inhibition was -9.36%.

With `CCC[C@H]1CCCC/C=C\CCCC(=O)OCCN1C(=O)OC(C)(C)C`, the inhibition is 12.2%.

For the molecule `O=C(Nc1cc(Cl)ccc1N1CCOCC1)c1ccc(N2CCCC2=O)cc1`, the inhibition was 70.3% (active).

In the case of `CCOC(=O)c1c(C)oc2cc(Sc3ccccc3)c(O)c(O)c12`, the inhibition is -45.5%.

With `CCOC(=O)c1cc(C)sc1NC(=O)C1CCC1`, the inhibition is 12.2%.

As for `C=CCn1c2c(c3ccccc31)CCC2`, the inhibition is -7.49%.

`O=C(Oc1ccc(-c2nnco2)cc1)c1ccc(F)c(S(=O)(=O)N2CCOCC2)c1`: the inhibition was 40.2%.

With `COc1ccccc1CNc1nc(Nc2ccccc2Cl)c2sccc2n1`, the inhibition was 42.1%.

On to `O=C(Nc1ccc2ccccc2c1)Nc1ccc2snnc2c1`, for which the inhibition is 69.7% (active).

On to `CC(Sc1nncn1C)C(=O)Nc1ccccc1-c1ccccc1` (stereo not given), for which the inhibition is -16.4%.

As to `CCCCOc1ccc(CON(C(C)=O)C(C)=O)cc1Cl`, the inhibition is -35.4%.

Take `CC1(C)CC(N2CCN(C(c3ccccc3)c3ccccc3)CC2)=CC(=[N+]2CCCCC2)C1`: the inhibition is 58.6% (active).

For the molecule `OC[C@@H]1CN(Cc2cccs2)C[C@H](n2cnc3c(NC4CCCC4)ncnc32)O1`, the inhibition is -12%.

For `c1ccc(-c2nnc(SCc3nc4ccccc4[nH]3)o2)cc1`, the inhibition is 57.9% (active).

Take `O=[N+]([O-])c1cc(S(=O)(=O)NCCc2ccccn2)ccc1Cl`: the inhibition was -5.27%.

Consider `CC(Oc1ccc2c(-c3ccccc3)cc(=O)oc2c1)C(=O)NC(Cc1c[nH]c2ccccc12)C(=O)O` (stereo not given), for which the inhibition is -3.69%.

As for `Cc1cc(C(=O)COC(=O)C2CC2)c(C)n1-c1ccc(F)cc1`, the inhibition is 90.5% (active).

For the origin of these results see PubChem BioAssay AID1347056 (Sanford-Burnham Center for Chemical Genomics, 2019).
